From PubChem BioAssay
Active and inactive are the calls of the source.

Assays:
Albumin (Bos taurus) = Albumin (Bos taurus) (UniProt P02769); assay: bovine serum albumin binders on microarray, profiling panel, artefact control for SMM control protein annotation, biochemical, small-molecule microarray, Alexa647 label, 635/667 nm fluorescence (AID 1118); settings: BSA-A647 binding, fluorescence 635 nm, higher = more signal;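 further: score merges 667 nm emission intensity and signal-to-noise per printed compound spot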
[1] = small-molecule microarray binders of probe aXIP, primary screen, biochemical, NeuroSMM set, 635/667 nm fluorescence (AID 1119); settings: higher = more signal, called active from +8 up or from −8 down;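 further: probe is the protein aXip251-270 applied at 1 µg/mL to compound-printed slides; binding of probe to printed compounds measured as 667 nm fluorescence plus signal to noise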
[2] = small-molecule binders of probe aNOTCH3, primary screen, biochemical, small-molecule microarray, 635/667 nm fluorescence (AID 1120); settings: higher = more signal;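 further: probe is a biotin-tagged antibody raised against NOTCH3 rather than NOTCH3 protein; score merges spot fluorescence near 667 nm with spot signal to noise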
[3] = small-molecule binders of probe aNOTCH2, primary screen, biochemical, small-molecule microarray, 635/667 nm fluorescence (AID 1121); settings: higher = more signal;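 further: score merges feature fluorescence read at 667 nm with its signal to noise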
[4] = target: Carbonic anhydrase 2 (Homo sapiens) (UniProt P00918); assay: CAII small-molecule binders, profiling panel, biochemical, small-molecule microarray, Alexa647-labelled CAII (AID 1122); settings: CAII-A647 binding fluorescence, higher = more signal
[5] = COS7 lysate on small-molecule microarray, probe aHis, 635 nm (AID 1123); settings: COS7 cell lysate, fluorescence, higher = more signal;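 further: z-score combines 667nm fluorescence intensity with signal-to-noise per printed compound spot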
[6] = compound binding in COS7 lysate, probe aLAP1, primary screen, cell lysate, small-molecule microarray (AID 1124); settings: probe aLAP1, fluorescence, higher = more signal;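 further: lysate comes from COS7 cells expressing LAP1 and is applied at 0.3 µg/mL; score merges spot fluorescence near 667 nm with signal-to-noise over triplicate slides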
Sam68 (KHDRBS1) = assay: Sam68 small-molecule binders, primary screen, biochemical, small-molecule microarray, 635 nm fluorescence (AID 1125); settings: small-molecule microarray binding, higher = more signal;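 further: score merges 667 nm channel intensity with signal to noise over triplicate slides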
[7] = test system: Chordin-like protein 2 (CHRDL2); assay: CHRDL2 small-molecule binders, primary screen, biochemical, small-molecule microarray, 635 nm fluorescence (AID 1126); settings: small-molecule microarray binding, fluorescence 635 nm; higher = more signal;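 further: printed compound slides probed with Chrdl2 protein at 4 µg/mL for 1 h at 4 C; score merges 667 nm emission intensity with signal to noise over three replicate slides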
[8] = target: Concanavalin-A (Canavalia ensiformis) (UniProt P02866); assay: ConA small-molecule binders, primary screen, artefact control for SMM control protein annotation, biochemical, small-molecule microarray, Alexa647 label, 635 nm (AID 1127); settings: ConA-A647 binding fluorescence, higher = more signal;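 further: z combines 667 nm emission intensity with signal-to-noise across three replicate slides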
[9] = anti-His antibody binders, primary screen, artefact control for SMM control protein annotation, biochemical, small-molecule microarray, 635 nm fluorescence (AID 1128); settings: anti-His Alexa647 antibody binding, higher = more signal;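 further: score merges feature fluorescence with signal-to-noise for each printed compound spot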
[10] = test system: Human papillomavirus type 1a E7 protein (residues 1-88); assay: HPV1a E7 small-molecule binders, primary screen, biochemical, small-molecule microarray, residues 1-88, 635 nm (AID 1129); settings: small-molecule microarray binding, fluorescence 635 nm; higher = more signal
[11] = target: Focal adhesion kinase 1 (Homo sapiens) (UniProt Q05397); assay: small-molecule microarray binders of FAK, primary screen, biochemical, 635/667 nm fluorescence, BSA, DTT (AID 1130); settings: PTK2 binding, 635 nm fluorescence, higher = more signal;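 further: composite of spot emission at 667 nm and signal to noise over triplicate slides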
[12] = test system: Fibrinogen (Alexa647-labelled); assay: fibrinogen binders on compound microarrays, profiling panel, artefact control for SMM control-protein annotation, biochemical, small-molecule microarray, 635/667 nm fluorescence (AID 1131); settings: fibrinogen-A647 binding fluorescence, higher = more signal;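 further: z-score merges 667 nm fluorescence with per-spot signal-to-noise over triplicate slides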
[13] = target: Follistatin (Homo sapiens) (UniProt P19883); assay: follistatin binders on small-molecule microarrays, primary screen, biochemical, small-molecule microarray, 635/667 nm fluorescence (AID 1132); settings: FST binding, 635 nm fluorescence, higher = more signal
[14] = target: Fibroblast growth factor 2 (Homo sapiens) (UniProt P09038); assay: FGF2 binders on small-molecule microarrays, primary screen, biochemical, small-molecule microarray, 635/667 nm fluorescence (AID 1133); settings: small-molecule microarray binding, FGF2, fluorescence 635/667; higher = more signal
[15] = mitochondrial membrane potential change in A549 cells, profiling panel, cell-based, JC-1 fluorescence, basal, 24 h, 100 nL (AID 1138); settings: higher = more signal;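 further: A549 lung adenocarcinoma cells under basal conditions with no added stimulus; test concentration not given here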
Lefty1 = Lefty1 binders on small-molecule microarrays, primary screen, biochemical, small-molecule microarray, 635/667 nm fluorescence (AID 1139); settings: small-molecule microarray binding, fluorescence 635/667; higher = more signal
[16] = test system: wheat germ agglutinin (Triticum aestivum), Alexa647-labelled; assay: wheat germ agglutinin binders on compound microarrays, profiling panel, artefact control for SMM control-protein annotation, biochemical, small-molecule microarray, 635/667 nm fluorescence (AID 1140); settings: WGA-A647 binding, 635 nm fluorescence, higher = more signal;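 further: score merges 667 nm feature emission with signal to noise over triplicate slides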
[17] = target: Luciferin 4-monooxygenase (Photinus pyralis) (UniProt P08659); assay: firefly luciferase enzyme inhibitors, primary screen, biochemical, luminescence, purified enzyme, 2006 set (AID 1141); settings: SteadyGlo luminescence, 30 min, higher = more signal, called active from +8 up or from −8 down;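 further: cell-free assay with purified firefly luciferase at 100 ng per well in PBS; test concentration not given here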
Luciferin 4-monooxygenase (Photinus pyralis), sequence (P08659 whole entry, looked up): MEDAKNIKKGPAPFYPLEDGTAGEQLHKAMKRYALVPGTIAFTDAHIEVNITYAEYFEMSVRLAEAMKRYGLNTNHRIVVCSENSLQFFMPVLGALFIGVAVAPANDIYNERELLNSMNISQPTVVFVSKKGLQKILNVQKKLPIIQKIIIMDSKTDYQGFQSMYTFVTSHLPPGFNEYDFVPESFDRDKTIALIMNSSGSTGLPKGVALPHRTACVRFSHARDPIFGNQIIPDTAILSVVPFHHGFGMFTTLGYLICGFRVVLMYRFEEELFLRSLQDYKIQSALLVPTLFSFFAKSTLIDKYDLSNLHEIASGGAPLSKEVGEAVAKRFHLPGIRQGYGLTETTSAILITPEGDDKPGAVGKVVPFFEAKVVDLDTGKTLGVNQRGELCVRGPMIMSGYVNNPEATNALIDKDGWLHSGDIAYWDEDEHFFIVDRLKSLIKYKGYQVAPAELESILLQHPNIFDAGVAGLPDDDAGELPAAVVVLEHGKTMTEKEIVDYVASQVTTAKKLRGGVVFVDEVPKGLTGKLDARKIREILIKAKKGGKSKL

Albumin (Bos taurus), sequence (P02769 whole entry, looked up): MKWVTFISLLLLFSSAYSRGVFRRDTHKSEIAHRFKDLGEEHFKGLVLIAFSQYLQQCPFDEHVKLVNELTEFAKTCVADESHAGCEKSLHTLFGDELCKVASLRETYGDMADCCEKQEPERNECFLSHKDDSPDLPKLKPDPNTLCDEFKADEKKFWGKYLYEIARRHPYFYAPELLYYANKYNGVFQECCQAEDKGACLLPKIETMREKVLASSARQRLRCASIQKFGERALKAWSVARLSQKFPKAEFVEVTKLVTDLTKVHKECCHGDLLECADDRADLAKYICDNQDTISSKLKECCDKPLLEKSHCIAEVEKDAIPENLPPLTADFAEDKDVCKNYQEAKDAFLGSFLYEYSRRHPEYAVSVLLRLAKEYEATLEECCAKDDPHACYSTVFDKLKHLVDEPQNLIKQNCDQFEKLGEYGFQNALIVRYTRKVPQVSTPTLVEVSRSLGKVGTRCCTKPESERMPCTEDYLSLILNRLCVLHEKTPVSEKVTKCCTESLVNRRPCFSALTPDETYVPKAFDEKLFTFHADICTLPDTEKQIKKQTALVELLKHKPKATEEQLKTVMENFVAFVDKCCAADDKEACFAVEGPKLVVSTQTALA
Focal adhesion kinase 1 (Homo sapiens), sequence (Q05397 whole entry, looked up): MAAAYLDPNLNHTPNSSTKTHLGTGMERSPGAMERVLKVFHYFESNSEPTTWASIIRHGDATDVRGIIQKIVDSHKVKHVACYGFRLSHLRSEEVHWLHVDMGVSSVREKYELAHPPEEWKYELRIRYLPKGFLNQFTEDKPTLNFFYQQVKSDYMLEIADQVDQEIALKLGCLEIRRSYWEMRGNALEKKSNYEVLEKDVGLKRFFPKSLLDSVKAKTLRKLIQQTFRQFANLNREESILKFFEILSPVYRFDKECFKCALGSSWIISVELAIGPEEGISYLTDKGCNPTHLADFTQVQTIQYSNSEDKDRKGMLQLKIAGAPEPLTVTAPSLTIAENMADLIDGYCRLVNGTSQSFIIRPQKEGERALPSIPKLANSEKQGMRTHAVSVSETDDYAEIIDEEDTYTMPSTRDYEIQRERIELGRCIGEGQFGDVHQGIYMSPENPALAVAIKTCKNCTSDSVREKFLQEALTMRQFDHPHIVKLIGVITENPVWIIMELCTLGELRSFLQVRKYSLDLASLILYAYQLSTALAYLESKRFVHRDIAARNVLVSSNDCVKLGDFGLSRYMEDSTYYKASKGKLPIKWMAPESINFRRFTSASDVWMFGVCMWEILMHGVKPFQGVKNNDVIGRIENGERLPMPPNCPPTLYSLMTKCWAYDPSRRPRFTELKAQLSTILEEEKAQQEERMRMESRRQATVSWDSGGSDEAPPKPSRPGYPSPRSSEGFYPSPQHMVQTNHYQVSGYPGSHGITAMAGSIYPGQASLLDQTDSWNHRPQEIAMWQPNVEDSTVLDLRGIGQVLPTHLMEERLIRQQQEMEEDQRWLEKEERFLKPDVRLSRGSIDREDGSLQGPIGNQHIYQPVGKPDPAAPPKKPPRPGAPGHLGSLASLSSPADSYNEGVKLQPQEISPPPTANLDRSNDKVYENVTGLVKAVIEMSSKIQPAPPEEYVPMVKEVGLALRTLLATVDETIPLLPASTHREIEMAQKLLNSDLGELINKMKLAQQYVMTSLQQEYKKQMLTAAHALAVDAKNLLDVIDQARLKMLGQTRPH
Concanavalin-A (Canavalia ensiformis), sequence (P02866 whole entry, looked up): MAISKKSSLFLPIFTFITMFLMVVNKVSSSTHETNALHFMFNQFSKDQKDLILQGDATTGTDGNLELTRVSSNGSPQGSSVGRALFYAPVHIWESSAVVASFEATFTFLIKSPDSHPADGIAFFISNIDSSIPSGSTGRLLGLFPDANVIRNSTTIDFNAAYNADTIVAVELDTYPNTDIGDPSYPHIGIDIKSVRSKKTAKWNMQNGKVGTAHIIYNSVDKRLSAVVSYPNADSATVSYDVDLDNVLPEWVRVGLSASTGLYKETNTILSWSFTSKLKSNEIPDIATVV
Fibroblast growth factor 2 (Homo sapiens), sequence (P09038 whole entry, looked up): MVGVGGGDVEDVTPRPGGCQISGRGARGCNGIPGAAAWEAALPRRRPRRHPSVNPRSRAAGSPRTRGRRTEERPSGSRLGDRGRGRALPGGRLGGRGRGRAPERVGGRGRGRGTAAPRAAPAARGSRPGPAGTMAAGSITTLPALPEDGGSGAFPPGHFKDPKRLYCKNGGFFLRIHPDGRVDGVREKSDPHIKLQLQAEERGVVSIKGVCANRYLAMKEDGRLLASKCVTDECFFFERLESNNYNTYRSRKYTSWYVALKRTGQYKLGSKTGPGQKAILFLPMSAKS
Follistatin (Homo sapiens), sequence (P19883 whole entry, looked up): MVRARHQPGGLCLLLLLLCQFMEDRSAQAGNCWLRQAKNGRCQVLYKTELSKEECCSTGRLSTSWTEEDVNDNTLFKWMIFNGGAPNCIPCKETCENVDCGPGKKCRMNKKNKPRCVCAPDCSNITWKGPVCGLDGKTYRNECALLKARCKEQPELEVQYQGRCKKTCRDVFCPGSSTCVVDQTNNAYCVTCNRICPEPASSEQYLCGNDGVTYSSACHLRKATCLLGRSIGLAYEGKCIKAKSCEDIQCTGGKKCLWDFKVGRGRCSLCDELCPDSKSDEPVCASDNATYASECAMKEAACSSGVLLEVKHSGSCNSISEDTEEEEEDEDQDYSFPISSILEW

SMILES	composite z-score (Albumin (Bos taurus))	composite Z-score [1]	composite z-score [2]	composite z-score [3]	composite z-score [4]	composite z-score [5]	composite z-score [6]	composite z-score (Sam68 (KHDRBS1))	composite z-score [7]	composite z-score [8]	composite z-score [9]	composite z-score [10]	composite z-score [11]	composite z-score [12]	composite z-score [13]	composite z-score [14]	z-score [15]	composite z-score (Lefty1)	composite z-score [16]	z-score [17]
CC(C)=NOC(C)CN1CCCCc2nc(C)c(C)cc21 (stereo not given)	0.673	0.761 (inactive)	0.169	-0.0859	0.418	0.951	0.045	0.313	0.732	0.109	0.734	-0.368	-0.368	0.755	0.886	0.234	0.23	0.603	-0.0583	-0.327 (inactive)
CC(CCN1CCc2nc(-c3ccccc3)c(-c3ccccc3)cc2C1)=NOC(C)CN1CCCc2nc(C)c(C)cc21 (stereo not given)	0.682	0.944 (inactive)	0.233	-0.0278	0.369	1.09	0.506	1.29	0.219	1.08	-0.929	1.15	0.382	0.96	0.94	0.541	3.46	0.659	0.379	0.397 (inactive)
CCCC[C@H]1CN2[C@@H](CC[C@@H](C)[C@@H]2c2ccc(Br)cc2)C(=O)O1	0.738	0.689 (inactive)	-0.137	-0.183	0.397	0.615	1.59	1.29	0.549	0.764	0.256	1.17	0.307	0.831	0.53	0.198	0.962	0.326	0.542	-2.12 (inactive)
Cc1ccc(C(C)C)n1C(=O)OC(C)(C)C	-0.0834	1.17 (inactive)	-0.118	-0.153	-0.0359	0.0884	0.322	0.456	0.501	0.173	-0.165	0.474	0.691	-0.115	0.54	0.29	1.99	0.494	0.188	-1.7 (inactive)
CCOC(=O)CCN1C(=O)[C@H]2[C@@H]3C(=CC[C@H]2C1=O)C(=O)[C@H]1O[C@H]1[C@H]3O	0.375	-0.342 (inactive)	-0.313	-0.146	0.534	-0.774	0.0946	-0.728	-0.23	-0.666	-0.705	-0.307	-0.336	-0.476	-1.02	-0.858	0.736	-0.762	0.243	-1.04 (inactive)
CC(C)=CCCC(C)=CCON=C1C[C@@H](O)[C@@H](O)[C@@H]2[C@@H]3C(=O)N(C4CCCCC4)C(=O)[C@@H]3CC[C@H]12	-0.207	1.59 (inactive)	-0.0784	-0.164	0.106	0.0252	0.514	1.07	1.07	0.48	0.857	0.573	1.12	0.573	1.06	1.25	0.292	1.48	-0.0924	-0.0223 (inactive)
CC(C)=CCCC(C)=CCON=C1C[C@@H](O)[C@@H](O)[C@@H]2[C@@H]3C(=O)N(Cc4ccc5c(c4)OCO5)C(=O)[C@@H]3CC[C@@H]12	0.653	0.74 (inactive)	0.0827	-0.0811	0.495	1.29	0.237	1.31	1.19	0.959	1.05	1.14	0.597	0.558	1.18	0.414	-0.286	0.709	0.574	0.696 (inactive)
CC(=O)OC[C@H]1O[C@H](CC=NO[C@@H](C)c2cn([C@H](CO)Cc3ccccc3)nn2)C=C[C@@H]1OC(C)=O	0.447	0.0225 (inactive)	0.0517	-0.0798	0.342	1.34	0.0198	0.987	0.394	0.506	-0.0515	0.656	-0.0806	0.827	0.679	0.45	-1.56	1.05	0.233	1.36 (inactive)
COC(=O)[C@@H]1CC[C@H](C)[C@@H](c2ccc(C)cc2)N1C(=O)c1ccc(C=NO[C@@H](C)c2cc(-c3c(C)cc(C)cc3C)no2)cc1	0.432	-0.136 (inactive)	-0.004	-0.126	0.154	-0.0142	-0.207	1.2	0.306	0.894	-0.637	0.706	0.137	0.602	0.365	0.553	1.65	0.677	0.0859	0.195 (inactive)
C=C(C)C(=O)OC[C@H]1CN2[C@@H](CC[C@@H](C)[C@@H]2c2ccc(Br)cc2)C(=O)O1	-0.625	0.27 (inactive)	-0.0362	-0.104	0.079	0.379	0.318	0.428	0.698	-0.426	2.44	0.0456	-0.174	-0.613	0.489	0.108	0.47	0.264	-0.034	-2.88 (inactive)
CC(=O)OC[C@H]1O[C@H](CC=NO[C@@H](C)c2cc(-c3c(C)cc(C)cc3C)no2)C=C[C@@H]1OC(C)=O	0.211	0.209 (inactive)	-0.0984	-0.0532	-0.273	-0.447	0.234	-0.177	0.236	0.105	1.81	-0.375	-0.206	0.318	0.0047	0.323	-0.921	-0.0273	0.229	0.644 (inactive)
CC(CCN1CCCCc2nc(C)c(C)cc21)=NOC[C@@H](O)[C@H]1O[C@@H]2OC(C)(C)O[C@@H]2[C@H]1O	0.814	-0.379 (inactive)	-0.0363	-0.166	-0.378	-0.461	-0.258	0.0948	1.16	-0.0142	3.04	-0.491	-0.319	1.01	0.416	0.937	-0.584	1	-0.163	0.766 (inactive)
